# Reference: PMC8384837, “Expanding the binding specificity for RNA recognition by a PUF domain”
# Assays:
# Test in all cases: yeast three-hybrid, YBZ-1, SC-Leu-His + 0.5 mM 3-AT, 4 days
# Settings in all cases: tags: N-Gal4 AD-HA kept; label: inside an RPR1-promoter hybrid RNA with tandem MS2 sites; ssRNA
# [1] = target: PUM1 PUF domain R1-YGR (Homo sapiens, UniProt Q14671 828-1176, S863Y;R864G;Q867R)
# Method in brief: (§1)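 Repeat regions from input (SC-Leu) and selection (SC-Leu-His + 0.5 mM 3-AT) plates were PCR-amplified and Illumina-sequenced after four days of growth. The cells were strain YBZ-1 with a LexA–MS2 coat fusion and a HIS3 reporter, co-expressing Pumilio-1 PUF domain libraries and matching RNA elements from a centromeric plasmid. The interaction score is the log change in variant frequency from input to selection, taken in log2 with a pseudocount of 1 for absent variants.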
# [2] = target: PUM1 PUF domain R1-RCT (Homo sapiens, UniProt Q14671 828-1176, S863R;R864C;Q867T)
# Method in brief: as §1
# [3] = target: PUM1 PUF domain R2-PWL (Homo sapiens, UniProt Q14671 828-1176, N899P;Y900W;Q903L)
# Method in brief: as §1
# [4] = target: PUM1 PUF domain R7-RCC (Homo sapiens, UniProt Q14671 828-1176, S1079R;N1080C;E1083C)
# Method in brief: as §1
# [5] = target: PUM1 PUF domain R1-RSE (Homo sapiens, UniProt Q14671 828-1176, S863R;R864S;Q867E)
# Method in brief: as §1
# [6] = target: PUM1 PUF domain R3-AIR (Homo sapiens, UniProt Q14671 828-1176, C935A;R936I;Q939R)
# Method in brief: as §1
# [7] = target: PUM1 PUF domain R3-LSK (Homo sapiens, UniProt Q14671 828-1176, C935L;R936S;Q939K)
# Method in brief: as §1
# [8] = target: PUM1 PUF domain R4-DWI (Homo sapiens, UniProt Q14671 828-1176, N971D;H972W;Q975I)
# Method in brief: as §1
# [9] = target: PUM1 PUF domain R3-VYP (Homo sapiens, UniProt Q14671 828-1176, C935V;R936Y;Q939P)
# Method in brief: as §1
# [10] = target: T1, PUM1 PUF domain R6-SWG (Homo sapiens, UniProt Q14671 828-1176, N1043S;Y1044W;Q1047G)
# T1 sequence: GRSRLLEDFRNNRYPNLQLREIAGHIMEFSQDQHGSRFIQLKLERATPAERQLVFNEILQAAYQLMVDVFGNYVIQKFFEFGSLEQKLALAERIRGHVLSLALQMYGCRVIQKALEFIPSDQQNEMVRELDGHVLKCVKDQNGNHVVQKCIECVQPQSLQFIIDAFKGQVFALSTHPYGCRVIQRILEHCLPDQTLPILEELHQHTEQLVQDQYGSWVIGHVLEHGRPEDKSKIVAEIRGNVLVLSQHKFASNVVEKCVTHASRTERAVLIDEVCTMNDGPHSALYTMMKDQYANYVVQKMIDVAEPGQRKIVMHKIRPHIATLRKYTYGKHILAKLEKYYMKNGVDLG
# Method in brief: as §1
# [11] = target: PUM1 PUF domain R5-SRM (Homo sapiens, UniProt Q14671 828-1176, C1007S;Q1011M)
# Method in brief: as §1
# [12] = target: PUM1 PUF domain R8-GYR (Homo sapiens, UniProt Q14671 828-1176, N1122G;Q1126R)
# Method in brief: as §1
# [13] = target: PUM1 PUF domain R4-DFL (Homo sapiens, UniProt Q14671 828-1176, N971D;H972F;Q975L)
# Method in brief: as §1
# [14] = target: PUM1 PUF domain R3-PHH (Homo sapiens, UniProt Q14671 828-1176, C935P;R936H;Q939H)
# Method in brief: as §1
# [15] = target: PUM1 PUF domain R8-RHW (Homo sapiens, UniProt Q14671 828-1176, N1122R;Y1123H;Q1126W)
# Method in brief: as §1
# [16] = target: PUM1 PUF domain R8-KRK (Homo sapiens, UniProt Q14671 828-1176, N1122K;Y1123R;Q1126K)
# Method in brief: as §1
sequence,measurement,setting,value
GGCUAGAACUAGUGGAUCCCCCGGCGCCCGGCGGCUCGAGCCCGGGUAAGUGUAAAUUGUCUGCAUGCCGCCGGGCGCCAUGCCUGCAGGUCGACUCUAGAAAACAUG,binding signal,[1],6.42 log2 enrichment (interaction score)
same,binding signal,[2],4.25 log2 enrichment (interaction score)
GGCUAGAACUAGUGGAUCCCCCGGCGCCCGGCGGCUCGAGCCCGGGUAAGUGUAAAGAGUCUGCAUGCCGCCGGGCGCCAUGCCUGCAGGUCGACUCUAGAAAACAUG,binding signal,[3],6.99 log2 enrichment (interaction score)
GGCUAGAACUAGUGGAUCCCCCGGCGCCCGGCGGCUCGAGCCCGGGUAAGUCUAAAUAGUCUGCAUGCCGCCGGGCGCCAUGCCUGCAGGUCGACUCUAGAAAACAUG,binding signal,[4],2.43 log2 enrichment (interaction score)
GGCUAGAACUAGUGGAUCCCCCGGCGCCCGGCGGCUCGAGCCCGGGUAAGUGUAAAUGGUCUGCAUGCCGCCGGGCGCCAUGCCUGCAGGUCGACUCUAGAAAACAUG,binding signal,[5],0.71 log2 enrichment (interaction score)
same,binding signal,[1],2.18 log2 enrichment (interaction score)
same,binding signal,[2],3.84 log2 enrichment (interaction score)
GGCUAGAACUAGUGGAUCCCCCGGCGCCCGGCGGCUCGAGCCCGGGUAAGUGUAAGUAGUCUGCAUGCCGCCGGGCGCCAUGCCUGCAGGUCGACUCUAGAAAACAUG,binding signal,[6],2.87 log2 enrichment (interaction score)
same,binding signal,[7],6.88 log2 enrichment (interaction score)
GGCUAGAACUAGUGGAUCCCCCGGCGCCCGGCGGCUCGAGCCCGGGUAAGUGUAAAUAGUCUGCAUGCCGCCGGGCGCCAUGCCUGCAGGUCGACUCUAGAAAACAUG,binding signal,[8],6.41 log2 enrichment (interaction score)
same,binding signal,[9],5.74 log2 enrichment (interaction score)
same,binding signal,[10],4.18 log2 enrichment (interaction score)
same,binding signal,[11],2.84 log2 enrichment (interaction score)
same,binding signal,[12],5.16 log2 enrichment (interaction score)
same,binding signal,[13],5.04 log2 enrichment (interaction score)
same,binding signal,[14],4.19 log2 enrichment (interaction score)
same,binding signal,[15],2.9 log2 enrichment (interaction score)
same,binding signal,[16],3.65 log2 enrichment (interaction score)
